Manual score data for 108 compounds are collected here from PubChem BioAssay AID623911 (Vanderbilt High Throughput Screening Facility, 2012).

The whole screen tested about 2,100 compounds, of which about 770 (37%) were called active.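 Rule for the calls: active = by-eye trace score of 1 for enhancers or -1 for inhibitors, so actives lie on both sides (some results past the limit were not filed as active); inactive = score 0, or 3 fluorescent, or 4 baseline rise.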 This is one part of the list.

Chain of G protein-activated inward rectifier potassium channel 2 (Homo sapiens) + G protein-activated inward rectifier potassium channel 1 (Homo sapiens) (P48051 whole entry, looked up): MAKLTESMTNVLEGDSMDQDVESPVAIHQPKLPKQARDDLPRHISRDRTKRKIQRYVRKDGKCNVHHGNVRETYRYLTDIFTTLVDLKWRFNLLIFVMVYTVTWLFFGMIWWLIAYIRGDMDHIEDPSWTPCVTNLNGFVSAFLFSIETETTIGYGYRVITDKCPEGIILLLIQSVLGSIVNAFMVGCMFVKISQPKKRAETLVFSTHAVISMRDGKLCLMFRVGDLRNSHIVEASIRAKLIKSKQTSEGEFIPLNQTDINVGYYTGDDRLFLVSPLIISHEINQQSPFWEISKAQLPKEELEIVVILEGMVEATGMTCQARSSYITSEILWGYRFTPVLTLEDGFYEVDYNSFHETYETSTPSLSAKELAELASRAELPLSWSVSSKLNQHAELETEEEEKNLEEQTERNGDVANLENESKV
Chain of G protein-activated inward rectifier potassium channel 2 (Homo sapiens) + G protein-activated inward rectifier potassium channel 1 (Homo sapiens) (P48549 whole entry, looked up): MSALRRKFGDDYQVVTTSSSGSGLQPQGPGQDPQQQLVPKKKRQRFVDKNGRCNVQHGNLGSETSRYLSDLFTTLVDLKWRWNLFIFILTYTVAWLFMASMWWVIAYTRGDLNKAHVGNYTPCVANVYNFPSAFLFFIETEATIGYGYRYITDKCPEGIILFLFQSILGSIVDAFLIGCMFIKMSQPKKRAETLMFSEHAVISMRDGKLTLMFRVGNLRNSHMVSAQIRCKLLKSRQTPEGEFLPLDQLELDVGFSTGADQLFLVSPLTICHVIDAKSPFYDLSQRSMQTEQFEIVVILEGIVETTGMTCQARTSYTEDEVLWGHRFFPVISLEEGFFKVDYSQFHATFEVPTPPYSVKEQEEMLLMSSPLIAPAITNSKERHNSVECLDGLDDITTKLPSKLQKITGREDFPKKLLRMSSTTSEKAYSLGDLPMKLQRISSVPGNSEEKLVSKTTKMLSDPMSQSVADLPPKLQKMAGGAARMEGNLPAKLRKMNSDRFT

The test has as its target G protein-activated inward rectifier potassium channel 2 (Homo sapiens) + G protein-activated inward rectifier potassium channel 1 (Homo sapiens) (UniProt P48051+P48549). Briefly: GIRK1/2 thallium flux modulators, retest, confirmation, cell-based, HEK293 rmGlu8/hGIRK1/2, FluoZin-2 (AID 623911). The settings on record: HEK293 rmGlu8/hGIRK1/2, thallium flux FluoZin-2; actives lie on both sides; glutamate co-added at its EC20 level.
Turning to `O=C(NC(=S)Nc1ccc(N2CCOCC2)c(Cl)c1)c1cncc(Br)c1`, the manual score is 1 (active).
The value for `COc1cccc(NC(=O)Cn2cc(C#N)c3ccccc32)c1` was 1 (active); that for `Fc1ccccc1CNC(=S)Nc1ccc(Cl)cc1` was 1 (active); that for `CCOC(=O)c1c(NC(=S)NCCc2ccccc2)sc2c1CC(C(C)C)OC2` (stereo not drawn) was 0 (inactive).
For `C=CCNC(=O)NC(=S)c1ccccc1` the value was 0 (inactive).
Consider `Cc1cccc(C(=O)NNC(=O)C(=O)NC(C)(C)C)c1`, for which the manual score was 1 (active).
For `CC(/C=C/c1ccccc1)=N/NC(=O)c1cc([N+](=O)[O-])cc([N+](=O)[O-])c1` the value was 0 (inactive).
The value for `CC(C)CC(=O)CN1C(=O)C2(OCCO2)c2ccccc21` was 0 (inactive).
The value for `C=CCNCc1cccn1-c1sc2c(c1C#N)CCCC2` was -1 (active).
Consider `Cc1ccccc1C(=O)NNC(=S)NC(=O)COc1ccccc1`, for which the manual score is 1 (active).
The value for `COc1ccc(-c2cc(C(F)(F)F)c3c(n2)sc2c(O)cc(=O)[nH]c23)c(OC)c1` was -0.5 (inactive); that for `CC(C)n1c(O)c(N=Nc2ccccn2)c2ccccc21` was 0 (inactive); that for `CC1CC(C)CN(CCCn2c(=S)[nH]c3ccccc3c2=O)C1` (stereo not drawn) was -0.5 (inactive).
For `O=S(=O)(Cc1ccccc1)N1CCc2ccccc21` the value was 3 (inactive).
The value for `COc1ccc(C2c3ccc4ccccc4c3Oc3ncn(CCN4CCOCC4)c(=N)c32)cc1` (stereo not drawn) was -1 (active); that for `CNC(=S)N/N=C(\C)c1ccc(Cl)s1` was 1 (active); that for `Cc1ccc(-c2nnn(CC(=O)N3CCCCC3)n2)c(-n2cnnn2)c1` was 0 (inactive).
In the case of `S=c1nc[nH]c2c1sc1nc(-c3ccccc3)c3c(c12)CCCC3`, the manual score is 1 (active).
For `CCn1c(=S)[nH]c2cc(C(=O)OC)ccc2c1=O`, the manual score was 0.5 (inactive).
For `CCOC(=O)C(CC)Sc1nnc(COc2ccc(C)cc2)n1-c1ccccc1` (stereo not drawn) the value was -1 (active); for `Fc1ccc2nc(Nc3nc4c(F)cccc4s3)sc2c1`, 1 (active).
The value for `Cc1cc(NC(=O)c2c(F)cccc2Cl)n(-c2nc3ccccc3[nH]2)n1` was 0 (inactive).
The value for `Cc1cccc(NC(=O)NC(=S)NC(=O)c2ccccc2)c1` was 0 (inactive); that for `O=C(O)C1C2C=CC(C2)C1C(=O)NCCc1cccc(Cl)c1` (stereo not drawn) was 0.5 (inactive).
Turning to `COc1ccc2c(c1)C(C)=CC(C)(C)N2C(=O)CNCc1ccc2c(c1)OCO2`, the manual score was -1 (active).
The value for `CN(C(=S)NC(=O)CCCOc1ccc(Cl)cc1Cl)c1ccccc1` was 0 (inactive); that for `CCNS(=O)(=O)c1cc(S(C)(=O)=O)ccc1Cl` was 0 (inactive); that for `COc1ccc(C(=O)N2C(=S)NC(=O)/C2=C\c2ccc(C)cc2)cc1` was 0 (inactive).
`Cc1cc(C)c2c(c1)/C(=N/NC(=S)Nc1ccc(F)cc1)CCC2`: the manual score is 0 (inactive).
As to `Cn1c(N2CCCC2)nc2c1c(=O)n(Cc1ccc(Cl)cc1)c(=O)n2C`, the manual score is -0.5 (inactive).
The value for `Fc1cccc2sc(Nc3nnc(-c4ccco4)o3)nc12` was 1 (active); that for `C=C(C)C1CC=C(C)/C(=N/NC(=O)COc2cccc(C)c2)C1` (stereo not drawn) was 1 (active).
For `Cc1cc(N2CCOCC2)n2nc(C)c(-c3ccccc3)c2n1` the value was 0 (inactive); for `O=C(CSCc1ccccc1)N=Nc1c(O)[nH]c2ccccc12`, 0 (inactive); for `CCOC(=O)C1=NNC(C(=O)c2ccc(OC)cc2)C1c1ccccc1` (stereo not drawn), 0 (inactive).
For `CC(C)c1ccc(-n2cccc2/C=C2/C(=N)N3C=CSC3=NC2=O)cc1` the value was 0 (inactive).
`S=C(Nc1ccc(Oc2ccccc2)cc1)NC1CCCC1`: the manual score is 1 (active).
The value for `CC(=O)c1cccc(NC(=O)CCOc2ccccc2)c1` was 0 (inactive); that for `O=c1[nH]c2ccc(Cl)cc2c(=O)n1Cc1ccco1` was 0 (inactive).
For `CCCSc1nc2sc3c(c2c(=O)[nH]1)CCN(Cc1ccccc1)C3` the value was 3 (inactive); for `COc1ccc(S(=O)(=O)N(CCc2ccccc2)CC(=O)O)cc1`, 0 (inactive).
As to `CCn1c(NC(=O)Nc2cccc(C)c2C)cc2sccc21`, the manual score was 0 (inactive).
For `CCn1c(-c2cc3ccccc3cc2O)n[nH]c1=S` the value was 0 (inactive); for `COc1cccc(C(=O)NC(=S)Nc2ccc3c4c(cccc24)CC3)c1`, 0 (inactive).
For `CCOc1ccc(Nc2ncnc(N)n2)cc1` the value was 1.5 (inactive).
For `COc1cc(/C=C2/C(=O)N=C(N)N2C)cc(OC)c1OC` the value was 0 (inactive).
In the case of `CCc1nc(SCC(=O)Nc2nnc(CC)s2)c2c(C)c(C)sc2n1`, the manual score is 0 (inactive).
For `O=C(Cc1ccccc1)NC(=S)Nc1cccc(C(F)(F)F)c1` the value was 0 (inactive); for `CN(c1ccccc1)S(=O)(=O)c1ccc(NC(=S)NC(=O)c2ccccc2)cc1`, 0 (inactive).
For `CN=C1c2c(-c3ccccc3)c3cc(OC)ccc3n2CCN1C` the value was -1 (active); for `CCN(CC)c1ccc2cc(-c3nc4ccccc4[nH]3)c(=O)oc2c1`, 3 (inactive); for `CNC(=S)N/N=C1\C(=O)c2cccc3cccc1c23`, 1 (active).
The value for `CC(C)CN1C(=O)/C(=C/c2cccs2)NC1=S` was 1 (active).
Regarding `C=CCN(CC=C)C(=S)NC(=O)c1ccc(C)c(Br)c1`, the manual score is 1 (active).
The value for `O=C(Cc1cccs1)Nc1cccnc1` was 0 (inactive).
The value for `S=C(N/N=C/c1ccc(Cl)cc1)N1CCOCC1` was 1 (active); that for `S=C(N/N=C/c1ccccc1Cl)Nc1ccccc1` was 0.5 (inactive); that for `O=C(NC(=S)Nc1ccccc1Cl)c1csnn1` was 1 (active).
The value for `CCCCC(=O)Nc1ncc2c(n1)CC(C)(C)CC2=O` was 0 (inactive).
In the case of `OC(c1ccccc1)C1CN(Cc2ccccc2)CCC1(O)c1ccccc1` (stereo not drawn), the manual score is -1 (active).
Take `Cn1c(=O)c(NCCO)c2c3c(cccc31)C(=O)c1ccccc1-2`: the manual score was 3 (inactive).
Consider `COc1cccc(/C=N/n2c(-c3cccs3)n[nH]c2=S)c1`, for which the manual score was 1 (active).
For `COc1ccc(OC)c(C2C(C(=O)c3cccs3)=C(O)C(=O)N2c2cc(C)on2)c1` (stereo not drawn) the value was 0 (inactive).
For `CN(Cc1ccccc1)C(=S)NC(=O)C1CCCCC1` the value was 0 (inactive).
As to `CCOC(=O)N/N=C/c1c(C)nn(-c2ccccc2Cl)c1Cl`, the manual score was 0 (inactive).
As to `Cc1ccc(OCC(=O)N/N=C\c2ccc(-c3cccc(C(=O)O)c3)o2)c(C)c1`, the manual score is 0 (inactive).
For `CCCN(CCC)C(=S)NC(=O)c1ccc(Cl)cc1Cl` the value was 1 (active).
For `Cc1ccc(NC(=S)c2nc3ccccc3[nH]2)cc1` the value was 1 (active); for `Cc1ccc([N+](=O)[O-])cc1NC(=S)NC(=O)c1ccco1`, 1 (active); for `COc1cccc(NC(=O)Nc2cccs2)c1`, 1 (active).
As to `O=C(NC(=S)N1CCCc2ccccc21)c1ccc(Cl)cc1`, the manual score is 1 (active).
Consider `O=C(O)CC/C(=C\c1cc([N+](=O)[O-])ccc1Cl)c1nc2ccccc2s1`, for which the manual score is -0.5 (inactive).
Take `CCCCc1ccc(NC(=S)Nc2ccc(Cl)c(S(=O)(=O)N(C)C)c2)cc1`: the manual score is 1 (active).
As to `CCCCn1c(O)c(N=Nc2ccccn2)c2ccccc21`, the manual score is 0 (inactive).
For `CO/N=C(\Cn1ncc(N2CCCC2)c(Br)c1=O)c1ccc(Cl)cc1` the value was -1 (active).
The value for `COC(=O)c1c(NC(=O)Cc2cccs2)sc(C(=O)NC2CCCCC2)c1C` was 0 (inactive); that for `Cc1cccc(-n2c(-c3csc(C(C)C)c3)n[nH]c2=S)c1` was 0 (inactive); that for `CC(C)(C)c1ccc(OCCON2C(=O)CCC2=O)c(Cl)c1` was 0 (inactive).
As to `COC(=O)c1sccc1NC(=O)CSc1ccccc1NS(=O)(=O)c1ccc(Cl)cc1`, the manual score was 0 (inactive).
The value for `COc1ccc(C2=Nn3c(nnc3C3CCCCC3)SC2)cc1OC` was 0 (inactive); that for `Cn1cccc1-c1nc2ccc(NC(=O)c3cccs3)cc2[nH]1` was 0 (inactive).
As to `CCCOc1cccc(OCCSc2nc(C)cc(=O)[nH]2)c1`, the manual score was 0 (inactive).
For `CCN(CC)CCCNC(=O)c1cc(-c2ccc(Cl)c(Cl)c2)on1` the value was -1 (active); for `O=C(Nc1nc(=O)c2ccccc2s1)c1ccc(Cl)cc1`, 1 (active); for `CC(C)N(Cc1nc(-c2ccccc2)no1)C(=O)CSc1ccccc1`, 0 (inactive).
The value for `COc1cc(OC)c(-c2c3cc(O)c(=O)cc-3oc3cc(O)c(O)cc23)cc1OC` was 3 (inactive); that for `S=C(Nc1cccc(Br)c1)c1ccccc1` was 0 (inactive); that for `CC1=NN(C(N)=S)C(=O)C1N=Nc1ccccc1C` (stereo not drawn) was 1 (active).
For `CCCc1nc2scc(-c3ccccc3)c2c(=O)n1N`, the manual score is 0 (inactive).
The value for `O=C(CSCc1ccc(Br)cc1)N=Nc1c(O)[nH]c2ccccc12` was 0 (inactive); that for `CC(C)n1cc(NC(=O)c2cc(-c3ccccc3)on2)cn1` was 1 (active); that for `O=C(NNC(=S)Nc1cccc2ccccc12)c1cccc(Br)c1` was 1 (active).
For `CC1=C(n2nnc3ccccc32)C(c2ccccc2)C(C#N)=C(N)O1` (stereo not drawn), the manual score was 0 (inactive).
In the case of `O=C(NC(=S)N(Cc1ccccc1)Cc1ccccc1)c1ccccc1F`, the manual score was 1 (active).
The value for `O=C1Nc2cc(S(=O)(=O)N3CCCC3)ccc2N2CCCC12` (stereo not drawn) was 0 (inactive); that for `O=C(N/N=C/c1c(Cl)cccc1Cl)c1cccc(F)c1` was 0 (inactive).
For `Cc1cc(C)cc(OCC(=O)N2N=C(C(F)(F)F)CC2(O)C(C)(C)C)c1` (stereo not drawn) the value was 0 (inactive).
As for `O=C(NC(=S)Nc1ccc(Cl)cn1)c1cccs1`, the manual score is 0.5 (inactive).
As to `CCC(=O)Oc1ccc(C/C(=N\O)c2ccc(O)cc2O)o1`, the manual score was 0 (inactive).
The value for `Cc1ccccc1NC1=NC(=S)N(c2ccccc2)C12CCOC(C)(C)C2` (stereo not drawn) was 1 (active); that for `CCOC(=O)/C(=C\C=C1/Sc2cc(OCC)c(OCC)cc2N1CC)C(C)=O` was 3 (inactive); that for `Cc1ccc(Nc2n[nH]c(C)c2[N+](=O)[O-])cc1C` was -0.5 (inactive).
Regarding `CCOC(=O)c1oc2nc(C(C)C)c3c(c2c1N)CC(C)(C)OC3`, the manual score was 0 (inactive).
The value for `CCOC(=O)/C(=C/C=C1\Sc2ccccc2N1CC)C(C)=O` was 3 (inactive).
Consider `CCOC(=O)c1cnc(SCC(=O)Nc2nc(C)c(C)s2)nc1N`, for which the manual score was 0 (inactive).
The value for `CCOC(=O)c1ccccc1NC(=O)CSc1nnc(COc2ccccc2)n1CC` was -0.5 (inactive).
The value for `COC(=O)c1cc(CSc2nc3ccc(C)cc3[nH]2)oc1C` was -1 (active).
The value for `C=CCN(CC=C)S(=O)(=O)c1ccc(NC(=S)NC(=O)c2ccco2)cc1` was 0 (inactive).
